Cruzain Triton: cruzain (T. cruzi) inhibition with detergent. Potency, µM, usual class: inhibitors. hit rate 0.43% among 200,000. P25779. purified cruzain, Z-FR-AMC fluorescence, 0.01% Triton; active = well fitted curve in the direction sought with a large enough effect; inconclusive = small, poorly fitted or top-dose-only effect, or another doubt; inactive = no such curve, though single readings can be large; an effect the other way counts as inactive or inconclusive; also: nearly all actives have a fitted effect of over 40% in size
Target sequence (P25779 123-467 limits assumed): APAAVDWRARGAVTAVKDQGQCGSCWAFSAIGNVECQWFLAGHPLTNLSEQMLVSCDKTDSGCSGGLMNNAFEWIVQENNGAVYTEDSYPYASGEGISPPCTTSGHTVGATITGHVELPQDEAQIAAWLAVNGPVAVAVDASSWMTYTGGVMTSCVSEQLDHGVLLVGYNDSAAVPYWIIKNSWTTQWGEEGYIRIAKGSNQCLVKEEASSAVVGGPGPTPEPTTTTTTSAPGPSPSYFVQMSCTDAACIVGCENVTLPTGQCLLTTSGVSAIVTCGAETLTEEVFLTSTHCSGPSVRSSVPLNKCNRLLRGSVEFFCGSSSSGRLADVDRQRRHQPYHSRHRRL
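Purified cruzain (1.5 nM final) was preincubated with compounds for 15 min at room temperature in 100 mM sodium acetate pH 5.5, 5 mM DTT, 0.01% Triton X-100. Reaction started with 2 uM Z-FR-AMC; AMC fluorescence change over 60 s gave activity.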
NS1 inh: inhibitors of influenza NS1 protein function; Potency, µM (series often up to 46.1 µM); hit rate 0.4% among 270,000; AID 2326; also: actives are rising curves; nearly all actives have a fitted effect of over 50% in size
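Compounds were scored for reversing the slow growth caused by influenza A NS1 in S. cerevisiae, measured by optical density at 600 nm. Assay medium contained 2% galactose at pH 6.0; NS1-free yeast of the same strain were the positive control.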
Cruzain noTriton: blocks cruzain activity in detergent-free assay; P25779; purified cruzain, Z-FR-AMC fluorescence, no detergent; Potency, µM, usual class: inhibitors; hit rate 2.3% among 200,000; active = well fitted curve in the direction sought with a large enough effect; inconclusive = small, poorly fitted or top-dose-only effect, or another doubt; inactive = no such curve, though single readings can be large; an effect the other way counts as inactive or inconclusive; also: nearly all actives have a fitted effect of over 40% in size
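Purified cruzain at 1.5 nM, pre-incubated 15 min with compound at room temperature in 100 mM sodium acetate pH 5.5, 5 mM DTT, 0.00005% Triton X-100. Reaction started with 2 uM Z-FR-AMC; AMC fluorescence increase over 60 s gives rate.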
Flu NS1 inh: validation of influenza NS1 protein function inhibitors. shares compounds with NS1 inh. influenza NS1 function cell assay, 15-point titration. activity change, negative = inhibition, % at 32.9 µM. 1,400 tested, under 10 active
Flu PR8 replic: influenza virus titer reduction, NS1 project. shares compounds with NS1 inh. MDCK infected influenza A/PR/8/34, virus titer TCID50; active compounds read low. virus titer (log TCID50), log10 TCID50 at 5 µM. hit rate 30% among 95. AID 504647; call rule not given here
Numbers stand for hits; n = inactive; u = inconclusive; x = no result shown. The entries come from a sample that favours hits as a whole. Unless noted, calls follow the shape of the full dose curve.

SMILES	Cruzain Triton	NS1 inh	Cruzain noTriton	Flu NS1 inh	others
Cc1cccc(Cn2c(=O)n(Cc3ccccc3)c(=O)c3c2c2cc(C)ccc2n3C)c1	n	x	u	x
CCOC(=O)c1cc(-c2ccc(F)cc2)n(CCC(=O)NCCc2ccc(C)cc2)c1C	n	x	u	x
CCC(C)n1c(=N)c(C(=O)NCc2ccco2)cc2c(=O)n3cc(C)ccc3nc21 (configuration not stated)	n	x	n	x
CCCCC/C=C\C/C=C\C/C=C\C/C=C\CCCC(=O)C(F)(F)F	n	x	n	x
O=C1NC(=O)/C(=C/c2ccccc2OCc2ccccc2)S1	x	n	x	x
CCCCCCCCCCCCCCCCOC[C@H](COP(=O)([O-])OCC[N+](C)(C)C)OC(=O)NC	n	x	u	x
COc1cccc(C2CC(c3ccc(Cl)cc3)Nc3nc(N)nn32)c1 (configuration not stated)	n	7.1µM	n	n
C=CCNc1nc(-c2c(C)nc3sccn23)cs1	n	n	n	x
O=C(COc1ccc(Cl)cc1Cl)OCC(=O)N1CCCc2ccccc21	n	n	n	x
Cc1ccc(-n2cc(-c3ccc([N+](=O)[O-])cc3)[nH]c2=S)c(C)c1	n	6.31µM	u	n
CCC(C)[C@H](NC(=O)NCc1cccc(OC)c1)C(=O)OC (some centres not stated)	n	2.2µM	n	n
CCCSc1nc(SCC(=O)NCc2ccccc2)c2c3c(sc2n1)COC(C)(C)C3	n	n	n	x
CN(C)S(=O)(=O)c1cccc(C(=O)OCC(=O)c2ccc3c(c2)NC(=O)CO3)c1	n	u	n	n
O=C(Nc1ccccc1N1CCN(c2ccc(F)cc2)CC1)c1ccccc1	n	u	u	n
CC12CCC(C(=O)N(CSC(=S)N/N=C\c3ccccc3Cl)C1=O)C2(C)C (configuration not stated)	n	10µM	16µM	u	Flu PR8 replic=6.5
O=C(c1ccc(S(=O)(=O)N2CCCC2)cc1)N1CCN(c2ccccc2)CC1	x	4.5µM	x	n
COc1ccc(NC(=S)N(CCc2c(C)[nH]c3ccc(C)cc23)Cc2cccs2)cc1	n	11.2µM	u	n
Cc1ccc(C)c2sc(NC(=O)c3ccc(S(=O)(=O)N4CCC(C)CC4)cc3)nc12	n	x	u	x
Cc1cc(C)c(S(C)(=O)=O)c(Oc2ccccc2C)n1	n	1µM	n	n
COc1cc(/C=N/Nc2nc(C)cc(C)n2)ccc1OC(=O)c1ccco1	n	n	n	x
CN(C)S(=O)(=O)c1ccc(C(=O)NCc2ccc3[nH]c4c(c3c2)CCCC4)cc1	n	15.8µM	u	n
COc1ccc(NC(=O)CSc2nnc(NC(=O)Nc3ccccc3)s2)cc1OC	n	x	n	x
Cc1ccc(-n2c(Cc3cccn3C)nnc2SCC(=O)N2CCc3ccccc32)cc1	n	7.94µM	u	n
CC1=NN(c2ccc(C(=O)OC(C)C)cc2)C(=O)/C1=C\C=C\c1ccco1	n	11µM	n	n
COc1ccc(C2C3C(=O)N(Cc4ccccc4)C(=O)C3ON2c2ccccc2)c(OC)c1OC (configuration not stated)	n	n	n	x
SMILES	Cruzain Triton	NS1 inh	Cruzain noTriton	Flu NS1 inh	others
O=C(O)C[C@H](NC(=O)CP(=O)(O)O)C(=O)O.[NH-][C@@H]1CCCC[C@@H]1[NH-].[Pt]	n	n	n	x
O=S(=O)(N/N=C/c1ccc2c(c1)OCCO2)c1ccccc1	n	u	n	n
CC(C)(C)c1ccc(C(=O)Nc2nc3nc(-c4ccccc4)cc(=O)n3[nH]2)cc1	n	x	n	x
CC(Sc1nc(N)cc(=O)[nH]1)C(=O)Nc1cccc(Cl)c1 (configuration not stated)	n	10µM	n	n
CCOC(=O)C1=C(C)Nc2sc(C(=O)c3ccc(C)cc3)c(N)c2C1c1ccc(C(=O)OC)cc1 (configuration not stated)	n	10µM	u	n
O=C(Nc1nc(-c2cc(Cl)sc2Cl)cs1)c1cccs1	n	n	u	x
COc1cc(/C=C2\SC(=S)N(Nc3ncc(C(F)(F)F)cc3Cl)C2=O)ccc1O	n	4µM	u	n
Cc1ccc(C2=CC(c3cccs3)n3nnnc3N2)cc1 (configuration not stated)	n	3.2µM	16µM	n
CN(/N=C\c1ccc(O)c(O)c1)c1nc(-c2ccccc2)cc(-c2ccccc2)n1	n	8.9µM	u	u
C[C@@H](C(=O)O)c1ccc(N2Cc3ccccc3C2=O)cc1	n	x	n	x
Cc1cc(OCC(=O)NC(Cc2ccc(Cl)cc2)C(=O)O)c2c3c(c(=O)oc2c1)CCCC3 (configuration not stated)	x	3.16µM	x	n
COc1cc(OC)c(NC(=O)C(C)n2nc(-c3ccc(C)c(C)c3)ccc2=O)cc1Cl (configuration not stated)	n	x	u	x
N#CCCCS(=O)(=O)c1nnnn1-c1ccc(Br)cc1	n	x	n	x
Cc1cccc(-n2cc(-c3ccccc3)nc2SCC(=O)Nc2ccccc2Cl)c1	n	x	n	x
CCN(CC)c1sc(S(=O)(=O)c2ccccc2)nc1S(=O)(=O)c1ccc(C)cc1	n	x	n	x
CC(C)Cn1c(=O)c2sccc2n2c(CCCC(=O)NCc3ccccc3Cl)nnc12	n	x	n	x
CCOc1ccc(NC(=O)CSC2=Nc3ccccc3C3=NC(Cc4ccccc4)C(=O)N23)cc1 (configuration not stated)	n	x	n	x
O=C(COc1cccc(Cl)c1)N/N=C\c1cc2ccccc2nc1Cl	n	n	n	x
COc1ccc(C(=O)NC(=S)Nc2ccccc2N2CCOCC2)cc1Br	n	n	u	x
CN(C)CCC(=O)N1c2ccccc2Sc2ccc(C(F)(F)F)cc21	x	n	x	x
COc1ccccc1NC(=O)CSc1nc2c(oc3ccccc32)c(=O)n1-c1ccccc1F	n	x	n	x
CCOC(=O)c1c(C)[nH]c(C)c1S(=O)(=O)N(C)CC(=O)N1CCN(c2ccccc2OC)CC1	n	x	u	x
O=C(O)CCN1C(=O)C(=C2CCCCCC2)SC1=S	n	n	n	x
CCCCSCCCNC(=O)c1cc(-c2cccnc2)nc2ccc(S(=O)(=O)N3CCC(C)CC3)cc12	n	x	n	x
COC(=O)[C@H](Cc1ccccc1)NC(=O)O[C@H]1C(=O)c2cc(OC)ccc2O[C@@H]1c1ccc(OC)c(Br)c1	n	x	u	x
SMILES	Cruzain Triton	NS1 inh	Cruzain noTriton	Flu NS1 inh	others
N#CCC(=O)N/N=C/c1ccc(N2N=C(c3ccccc3)CC2c2ccccc2)cc1 (configuration not stated)	x	1.1µM	x	n
COc1ccc(C(=O)NCc2ccc3c(c2)CCN3C(=O)c2ccccc2)cc1	n	x	n	x
CCn1c(C)cc(/C=C2/SC(=O)N(CC(=O)N3CCCC3)C2=O)c1C	x	n	x	x
CCOC(=O)CC(SP(=O)(OC)OC)C(=O)OCC (configuration not stated)	n	x	n	x
N#CS.N=C=S.N=C=S.[Cu].[NH2-].[NH2-].[NH2-].[NH2-].c1ccc2ncccc2c1	n	n	n	x
O=C(C1CCCC1)N1CCC(CC2CC(c3cccc(Br)c3)=NO2)(C(=O)NCC2CCCCC2)CC1 (configuration not stated)	x	22µM	x	n
CC(C)Sc1ncc(Cl)c(C(=O)Nc2nc3ccc(S(C)(=O)=O)cc3s2)n1	n	x	n	x
COc1ccccc1NC(=O)Nc1ccc(Br)cn1	n	n	n	x

Compound activity from PubChem.
